Rows were chosen to be rich in hits. Some 4.1% of all compounds tested hit in one or more screens of this group.
Peg3 promoter – Peg3 promoter activity inhibition; inhibition, % at 20 µM; HeLa PEG-Prom luciferase reporter, luminescence, overnight; actives 1.7% (n = 360,000); AID 588405;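 active = inhibition of at least 50% at 20 µM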
TRPM1 prom inh – reduces MITF-dependent TRPM1 promoter luciferase signal; inhibition, % at 12.5 µM; SK-MEL-5 TRPM1 promoter luciferase, 24 h; actives 0.83% (n = 330,000);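 active = mean inhibition across replicates of 60% or more, whatever share of single replicates reaches that level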
TWEAK Fn14 block – blocks TWEAK-Fn14 interaction in a reporter cell assay; AID 1159606; actives 2% (n = 360,000); inhibition, % at 10 µM; TWEAK-stimulated Fn14 reporter cells, luciferase luminescence, 8 h; in the data active = inhibition above about 50%
TROY signal inh – blocks TROY-dependent signaling in reporter cells | Q293 LMP1-TROYcd NF-kB luciferase reporter, 4 h | inhibition, % at 10 µM | actives 0.98% (n = 360,000);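 active = compounds whose plate-normalised and pattern-corrected inhibition of the luciferase reporter signal at the single screening dose is 50% or more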
EBV LMP1 NFkB – reduces LMP1-driven NF-kappaB luciferase signal; LMP1-induced NF-kappaB luciferase reporter cells, luminescence; inhibition, % at 12.5 µM; actives 0.69% (n = 350,000); in the data active = inhibition above about 41%
Shn3 inh set2 – Schnurri-3 reporter inhibition in Clone20 osteoblasts | Clone20 osteoblast Shn3 3'UTR firefly luciferase, 24 h | inhibition, % at 12.5 µM | actives 0.52% (n = 360,000) | AID 588674;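 active = mean inhibition of at least 75% with every replicate also reaching 75%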
Of the large screens only hits and unclear results are named; the others gave an inactive call; ! = not confirmed by another sample.

COc1cccc(-c2oc3c(c2C#CC2(N)CCCCC2)C(O)CCC3)c1 (centres undefined)	none (no result: Peg3 promoter, TRPM1 prom inh, EBV LMP1 NFkB, Shn3 inh set2)
COc1ccc(CSc2n[nH]c(=O)[nH]c2=O)cc1	none (no result: TRPM1 prom inh)
CC(=O)C1=C(c2cccc([N+](=O)[O-])c2)N(C(C)=O)n2c(C)nnc2S1	TWEAK Fn14 block 60
CC1CN(Cc2cc(=O)oc3cc(O)ccc23)CC(C)O1 (centres undefined)	none
Cc1ccc(Nc2c(-c3ccccn3)nc3ccc(C)cn23)cc1	TRPM1 prom inh 70, Shn3 inh set2 95
O=C(Oc1ccc([N+](=O)[O-])cc1)c1cccnc1	none
O=C1CN(c2ccc(F)cc2)C(=S)N1c1ccccc1	none
CC(=O)N1c2ccc(S(=O)(=O)N3CCC(C(=O)Nc4cccc(F)c4)CC3)cc2CC1C (centres undefined)	Shn3 inh set2 86
CCOc1ccccc1C1CC(=O)Nc2cc3c(cc21)OCCO3 (centres undefined)	none
COc1ccc(N=c2oc3ccc(OC)cc3cc2-c2nc3ccccc3[nH]2)cc1	none
COc1ccccc1CNC(=O)COC(=O)/C=C/c1ccc2ccccc2n1	none
CCN1CCN(Cc2ccc(NC(=O)c3ccc(C)c(NC(=O)c4c[nH]c5cc(C(F)(F)F)ccc5c4=O)c3)cc2C(F)(F)F)CC1	Peg3 promoter 103, TRPM1 prom inh 103, EBV LMP1 NFkB 63!, Shn3 inh set2 99!
Cc1ccc(Nc2nc3ccccc3n3cnnc23)cc1Cl	none
O=C(C(=O)c1cccnc1)c1cccnc1	none
OC(c1cc(Cl)cc(Cl)c1)c1ncc(-c2ccccc2F)[nH]1 (centres undefined)	none (no result: TRPM1 prom inh, EBV LMP1 NFkB)
Cc1ccc(-c2nn(-c3ccccc3)cc2CNCc2ccccc2)cc1	Peg3 promoter 53
Cc1c(C#N)c(NC(=O)CCl)n(Cc2ccc(F)cc2)c1C	Peg3 promoter 57.6, TRPM1 prom inh 65.6
CCOc1cccc2sc(NC(=O)CCS(=O)(=O)c3ccccc3)nc12	Peg3 promoter 52.6
Cc1cccnc1NC(=O)C1CC(=O)N(c2ccc3c(c2)OCCO3)C1 (centres undefined)	none
Cc1csc(NC(=O)C2CCCC2)n1	TWEAK Fn14 block 62.2 (no result: TROY signal inh)
Cn1nnnc1Sc1ncnc2scc(-c3ccc(C(F)(F)F)cc3)c12	Peg3 promoter 97, TRPM1 prom inh 82, TWEAK Fn14 block 93, TROY signal inh 55
CCOc1ccc(Nc2nc(N)nc(CCl)n2)cc1	Peg3 promoter 76.6
COc1ccc(O)c(C(=O)c2coc(=N)c(C(=O)Nc3ccc(SC(F)F)cc3)c2)c1	none
COc1ccc(-c2ccc3oc(-c4ccsc4)cc(=O)c3c2)cn1	TROY signal inh 63
CCSc1ccc2c(c1)N(CCCN1CCN(C)CC1)c1ccccc1S2	Peg3 promoter 57.3
O=C(NNc1c2ccccc2nc2ccccc12)c1ccccc1O	TROY signal inh 54
N/C(=N/OC(=O)c1ccccc1Cl)c1ncc([N+](=O)[O-])s1	TWEAK Fn14 block 50
CCN(CC)S(=O)(=O)c1ccc(C(=O)Nc2cc(C)cc(C)c2)cc1	none (no result: Shn3 inh set2)
Cc1ncc([N+](=O)[O-])n1CC(=O)NC1CCCCCC1	none
CCCNC(=O)N1CCN(S(=O)(=O)c2ccc(C)c(C)c2)CC1	EBV LMP1 NFkB 47
COc1cc2c(cc1OC)C(c1ccc(-c3ccc(Cl)c(Cl)c3)o1)=NCC2	Peg3 promoter 85, TWEAK Fn14 block 75
COc1ccc(Nc2nc(NCc3cccs3)nc3ccsc23)cc1OC	TWEAK Fn14 block 53.6 (no result: TRPM1 prom inh, EBV LMP1 NFkB)
Cc1ccc(/C=N/Nc2nc3ccccc3s2)o1	TWEAK Fn14 block 60.3
N#C/C(=C/c1ccc(N2CCCCCC2)o1)c1ccc(Cl)cc1	Peg3 promoter 97.4, Shn3 inh set2 96.0
Cc1ccc(OCC(=O)N(Cc2ccccc2)c2c(N)n(Cc3ccccc3)c(=O)[nH]c2=O)c(C)c1	none
CC(=O)Nc1cccc(NC(=O)CSc2nc(C)c(C)c(C)c2C#N)c1	none

Screening results deposited in PubChem by several laboratories.
